Our source for the growth values is PubChem BioAssay (NCI).

Values joined by “and” are separate entries in the source; they are usually repeats but may differ in a detail not shown here. Equal entries are not always repeated. The panel holds about 83,000 compounds, 20% with a hit somewhere; the sample as a whole holds those more often.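 Testing used 96-well plates and a 48-hour single-concentration exposure. Example: -40 means 40% of the starting cells died.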 Unmarked numbers belong to inactive results. Active and inactive are the calls of the source. The calls were made as follows: active = growth percent below 10; inactive = the rest.

For the assay, the system named is MDA-MB-468 breast. Briefly: NCI-60 one-dose screen, 48 h (100 = growth as untreated, 0 = no growth, -100 = all killed). Conditions: 10 µM unless noted.
Consider `COC1C(O)CC(OC2CC(OC3CC(O[C@@H]4C(=O)c5c(cc6cc(OC7CC(OC8CC(O)C(O)C(C)O8)C(O)C(C)O7)c(C)c(O)c6c5O)CC4[C@H](OC)C(=O)C(C)=O)OC(C)C3O)OC(C)C2O)OC1C` (stereo not given in full), for which the growth is -64.7% (active).

Consider `N#Cc1c(NC(=O)c2cccc(C(F)(F)F)c2F)sc2c1CCC(=O)C2`, for which the growth is -32% (active).

Turning to `COc1ccc(/C=N\N2CCOCC2)cc1OC1CCCC1`, the growth was 117%.

With `CC(C)c1nc2ccccc2n1CC(=O)N/N=C/c1cccc(O)c1`, the growth was 98.4%.

In the case of `CC1OC2CC(=O)OC2C2=C1C(=O)c1c(O)cccc1C2=O` (stereo not given), the growth is -73.4% (active).

On to `Nc1c(C(=O)c2ccccc2)sc2nc(-c3cnccn3)cc(-c3cccs3)c12`, for which the growth was 111%.

`[2H]C1([2H])[C@H](C)O[C@H](C)C([2H])([2H])N1c1ccc(NC(=O)c2cccc(-c3ccc(OC(F)(F)F)cc3)c2C)cn1`: the growth is 41.9%.

With `O=C(NN1C(=O)CSC1c1ccc(Cl)cc1)c1[nH]c2ccc(F)cc2c1-c1ccccc1` (stereo not given), the growth was 69.3%.

Regarding `Cc1ccc(-c2cc(-c3ccccc3C)[nH]c(=O)c2C#N)s1`, the growth was 99.3%.

For the compound `CC(C)C1=NOC(=O)C1=Cc1cn(-c2ccccc2)nc1-c1ccc(Br)cc1`, the growth is 92.2%.

As for `Cc1nn(-c2ccccc2)c(-n2ccnc2)c1/C=N/Nc1nc(-c2ccc(Cl)c(Cl)c2)cs1`, the growth was -8.71% (active).

Regarding `COc1cc2cc(NCc3cccc(Cl)c3)nc(C)c2cc1OC`, the growth was 46.6%.

`Nc1c(CNCc2nnn(Cc3ccccc3)c2N)nnn1Cc1ccccc1`: the growth was 100%.

Regarding `Cc1nn(-c2ccccc2)c2nc3c(nc12)C1=NCCN1C(c1ccc(Cl)cc1)N3` (stereo not given), the growth is 48.2%.

In the case of `O=c1c2ccccc2sc2c(NCCCNCCO)nc3ccccc3c12`, the growth was -57.3% (active).

Take `Cc1ccc(NC(=O)Nc2nc3ccccc3s2)cc1NC(=O)Nc1nc2ccccc2s1`: the growth is 96%.

As for `CCCCCCC/C=N/NC(=O)c1ccc(-n2cc(-c3ccccc3)nn2)cc1`, the growth was 82.6%.

With `O=C(NCc1cccc(CNC(=O)Nc2nc3ccccc3[nH]2)c1)Nc1nc2ccccc2[nH]1`, the growth is -20.2% (active).

Regarding `COc1ccc(NC(=O)c2ccc(Nc3ncnc4c3cnn4-c3cccc(F)c3)cc2)cc1`, the growth was 100%.

For `COc1cc2nc(NC3CCC3)nc(NC3CCN(C(C)C)CC3)c2cc1OC`, the growth is 16.5%.

Regarding `Cc1ccsc1C(NC(=O)c1ccccc1)c1cc(Cl)c2cccnc2c1O` (stereo not given), the growth was 4.52% (active).

Turning to `CCOc1ccc(-n2nc(C(=O)NCc3ccccc3OC)nc2-c2cc(OC)c(OC)c(OC)c2)cc1`, the growth is 72.4%.

In the case of `Nc1cc(-c2cccc(OC(F)(F)F)c2)nc2ccc(N3CCCC3)cc12`, the growth was -10.7% (active) and -15.9% (active) and -23.5% (active).

In the case of `CCN1C(=O)N(CC)C2Nn3c(s/c(=C\c4ccc(Cl)cc4Cl)c3=O)=NC21` (stereo not given), the growth is 32.1%.

Turning to `O=C(NCCCl)Nc1nccnc1OCc1ccc(F)cc1`, the growth was 102%.

For `Nc1ccc2c(c1Br)Cc1ccccc1-2`, the growth was 111%.

On to `COC(=O)[C@]1(C(C)C)N[C@H](c2cn(-c3ccccc3)nc2-c2ccccc2)[C@@H]2C(=O)N(c3ccc(Cl)cc3)C(=O)[C@@H]21`, for which the growth is 119%.

Turning to `CCC1=Cc2cc(OC)ccc2OC12C=Cc1cc(OC)ccc1O2` (stereo not given), the growth is 69.6%.

Take `O=C(/C=C/c1ccc(F)cc1)Nc1ncc(Cc2ccc(F)cc2)s1`: the growth was 8.11% (active).

Consider `COc1cc(-c2nc(-c3ccccc3)[nH]c2-c2ccnc(NCCCNS(=O)(=O)c3ccc(C(F)(F)F)cc3)n2)ccc1Cl`, for which the growth is 14% and 41.9%.

In the case of `[O-]/[N+](=C\C=C\c1ccccc1)c1ccccc1`, the growth was 113%.

Take `CS(=O)c1nccc(-c2c(-c3ccc(F)c(OCc4ccccc4)c3)nc3sccn23)n1` (stereo not given): the growth was -19.4% (active).

As to `CC#Cc1nc(Nc2cc(C)[nH]n2)c2ccccc2n1`, the growth is 1.44% [100 µM] (active).

`COc1cc2nc(-c3ccc(C(F)(F)F)cc3)cc(OCCCN3CCCCC3)c2cc1OC`: the growth was 52.5%.

On to `COC(=S)SCN(CSC(=S)OC)c1ccc(Cl)cc1`, for which the growth is 95.1%.

Turning to `O=c1c2c(c3ccccc3n1-c1ccccc1)NC(=S)NC2c1ccc(Cl)cc1` (stereo not given), the growth is 115%.

As for `COc1c(/C(C)=N/N=c2sc(C(C)=O)nn2-c2ccc(Cl)cc2)c(Oc2ccccc2)c(OC)c2occc12`, the growth is 106% and 98.8%.

Regarding `Cc1cc(N2CCCC2)nc(N(CCNc2ccnc3cc(Cl)ccc23)Cc2ccco2)n1`, the growth is 13.3%.

As to `COc1ccc2cc(-c3ccc(-c4ccc(C(=N)N)cc4)s3)ccc2c1`, the growth was 98.2%.

Take `CCc1cc2c(cc1N1CCC(N3CCOCC3)CC1)C(C)(C)c1[nH]c3cc(C#N)ccc3c1C2=O`: the growth was -38.2% (active).
